Measurements published in PubChem BioAssay (Tox21).
Records with an inconclusive call do not appear. Calls of active or inactive are those of the source. Unless noted, calls come from the whole dose curve; as a rule, active = well fitted curve in the direction sought with a large enough effect in the repeat runs; inconclusive = weak or mixed curves; inactive = no such curve, though single readings can be large; an effect the other way counts as inactive or inconclusive.

What was measured:
[1] = qHTS assay to identify small molecule antagonists of the peroxisome proliferator-activated receptor delta (PPARd) signaling pathway - cell viability counter screen (AID 743213); note: nearly all actives have a fitted effect of over 50% in size
Summary of the method: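 PPARd-bla HEK293H cells were treated with compounds plus agonist L165041 (300 nM final) for 17 h at 37 C. Viability was then read in the same wells by CellTiter-Glo luminescence after 30 min at room temperature.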

[2] = molecular target: Peroxisome proliferator-activated receptor delta (Homo sapiens) (UniProt Q03181); assay: qHTS assay to identify small molecule antagonists of the peroxisome proliferator-activated receptor delta (PPARd) signaling pathway (AID 743215; active = well fitted inhibition curve with a large enough effect in the signal ratio in the repeat runs, not every such curve was filed as active; the % refers to the signal ratio;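 note: cells stimulated with agonist L165041 at 300 nM final during compound exposure; series mostly up to about 62 µM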)
Summary of the method: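 Plated HEK293H PPARd-bla cells rested 5 h at 37 C and 5% CO2. Compound, then agonist L165041 at 300 nM final, was added; 17 h at 37 C followed. Substrate loading, 2 h room temperature, fluorescence measured.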

[3] = molecular target: Bile acid receptor (Homo sapiens) (UniProt Q96RI1); assay: qHTS assay to identify small molecule antagonists of the farnesoid-X-receptor (FXR) signaling pathway (AID 743217; active = well fitted inhibition curve with a large enough effect in the signal ratio in the repeat runs, not every such curve was filed as active; the % refers to the signal ratio)
Summary of the method: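 Screen of the Tox21 10K library in quantitative HTS format using FXR-UAS-bla HEK 293T reporter cells. Agonist chenodeoxycholic acid, 50 uM final, added with compounds; 16 h incubation at 37 °C; beta-lactamase FRET fluorescence measured.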

[4] = qHTS assay to identify small molecule agonists of the farnesoid-X-receptor (FXR) signaling pathway - cell viability counter screen (AID 743218); note: nearly all actives have a fitted effect of over 45% in size
Summary of the method: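 Viability of FXR-bla HEK 293T cells is measured by ATP-based CellTiter-Glo luminescence following 16 h compound treatment at 37 C and a prior 2 h room-temperature beta-lactamase substrate step.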

[5] = molecular target: Bile acid receptor (Homo sapiens) (UniProt Q96RI1); assay: qHTS assay to identify small molecule agonists of the farnesoid-X-receptor (FXR) signaling pathway (AID 743220; active = well fitted activation curve with a large enough effect in the signal ratio in the repeat runs, not every such curve was filed as active; the % refers to the signal ratio)
Summary of the method: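 FXR-UAS-bla HEK 293T cells carrying a UAS-driven beta-lactamase reporter were plated for 5 h at 37C/5% CO2, then exposed to DMSO-dissolved Tox21 10K compounds for 16 h at 37C. A LiveBLAzer B/G FRET substrate was loaded for 2 h at room temperature before fluorescence reading.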

[6] = qHTS assay to identify small molecule antagonists of the farnesoid-X-receptor (FXR) signaling pathway - cell viability counter screen (AID 743221; active = well fitted cell-killing curve with a large enough effect in the repeat runs, not every such curve was filed as active; note: nearly all actives have a fitted effect of over 50% in size)
Summary of the method: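 Quantitative HTS of the Tox21 10K library run in parallel with the beta-lactamase reporter read. HEK 293T cells carrying a UAS-driven bla reporter got compound and 50 uM CDCA (final) for 16 h; ATP-based luminescence followed.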

[7] = molecular target: Vitamin D3 receptor (Homo sapiens) (UniProt P11473); assay: qHTS assay to identify small molecule agonists of the vitamin D receptor (VDR) signaling pathway (AID 743222; calls by dose curve)
Summary of the method: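 Fluorescence from cleaved LiveBLAzer B/G FRET substrate served as readout. VDR-bla cells had been treated 16 h at 37C with test compounds in DMSO, following a 4 h settling period, and substrate was loaded for 2 h at RT.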

[8] = molecular target: Vitamin D3 receptor (Homo sapiens) (UniProt P11473); assay: qHTS assay to identify small molecule antagonists of the vitamin D receptor (VDR) signaling pathway (AID 743223; active = well fitted inhibition curve with a large enough effect in the signal ratio in the repeat runs, not every such curve was filed as active; the % refers to the signal ratio)
Summary of the method: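 Fluorescence from LiveBLAzer B/G FRET substrate, read after 2 h at room temperature, reflects beta-lactamase reporter activity in VDR-bla cells treated 16 h at 37C with compounds and agonist 1alpha,25-dihydroxyvitamin D3 (3 nM final).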

[9] = qHTS assay to identify small molecule agonists of the vitamin D receptor (VDR) signaling pathway - cell viability counter screen (AID 743224); note: series mostly up to about 63 µM; nearly all actives have a fitted effect of over 50% in size
Summary of the method: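 Compounds were pin-transferred onto VDR-bla cells plated 4 h earlier; following 16 h incubation at 37C, cell viability was quantified by CellTiter-Glo luminescence after 30 min at room temperature.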

[10] = molecular target: Peroxisome proliferator-activated receptor delta (Homo sapiens) (UniProt Q03181); assay: qHTS assay to identify small molecule agonists of the peroxisome proliferator-activated receptor delta (PPARd) signaling pathway (AID 743212; calls by dose curve;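 note: HEK293H cells with PPARd UAS beta-lactamase reporter GeneBLAzer system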)
Summary of the method: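 Beta-lactamase reporter readout: a ratiometric FRET signal from the LiveBLAzer substrate after 2 h at room temperature. Compound exposure at 37 °C in PPARδ-bla HEK293H cells driven by an upstream activator sequence.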

Measured: Potency

Chain of Vitamin D3 receptor (Homo sapiens) (P11473 whole entry, looked up): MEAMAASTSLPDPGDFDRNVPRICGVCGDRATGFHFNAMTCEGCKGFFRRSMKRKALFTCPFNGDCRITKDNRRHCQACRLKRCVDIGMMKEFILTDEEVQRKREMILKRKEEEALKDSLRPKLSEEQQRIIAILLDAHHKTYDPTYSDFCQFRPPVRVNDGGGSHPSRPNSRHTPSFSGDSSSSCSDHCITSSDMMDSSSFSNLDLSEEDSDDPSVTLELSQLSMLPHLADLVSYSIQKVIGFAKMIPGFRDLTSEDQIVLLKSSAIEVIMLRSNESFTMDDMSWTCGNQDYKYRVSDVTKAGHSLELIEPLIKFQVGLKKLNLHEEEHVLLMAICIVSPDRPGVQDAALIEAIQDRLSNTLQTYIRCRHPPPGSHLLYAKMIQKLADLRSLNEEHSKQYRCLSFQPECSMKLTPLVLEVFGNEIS
Chain of Bile acid receptor (Homo sapiens) (Q96RI1 whole entry, looked up): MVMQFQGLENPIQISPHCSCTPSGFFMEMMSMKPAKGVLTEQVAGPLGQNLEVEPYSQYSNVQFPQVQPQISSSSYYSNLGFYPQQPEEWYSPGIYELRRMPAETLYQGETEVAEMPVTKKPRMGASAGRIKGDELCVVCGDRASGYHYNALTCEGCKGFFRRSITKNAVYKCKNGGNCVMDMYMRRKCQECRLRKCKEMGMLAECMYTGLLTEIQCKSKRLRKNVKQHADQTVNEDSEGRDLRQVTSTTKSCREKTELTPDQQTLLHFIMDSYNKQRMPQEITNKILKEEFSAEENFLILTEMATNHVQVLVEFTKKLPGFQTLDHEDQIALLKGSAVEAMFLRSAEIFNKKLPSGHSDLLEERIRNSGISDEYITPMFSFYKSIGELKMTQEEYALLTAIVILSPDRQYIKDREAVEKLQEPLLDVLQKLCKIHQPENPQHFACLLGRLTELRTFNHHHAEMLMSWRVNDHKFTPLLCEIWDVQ
Chain of Peroxisome proliferator-activated receptor delta (Homo sapiens) (Q03181 whole entry, looked up): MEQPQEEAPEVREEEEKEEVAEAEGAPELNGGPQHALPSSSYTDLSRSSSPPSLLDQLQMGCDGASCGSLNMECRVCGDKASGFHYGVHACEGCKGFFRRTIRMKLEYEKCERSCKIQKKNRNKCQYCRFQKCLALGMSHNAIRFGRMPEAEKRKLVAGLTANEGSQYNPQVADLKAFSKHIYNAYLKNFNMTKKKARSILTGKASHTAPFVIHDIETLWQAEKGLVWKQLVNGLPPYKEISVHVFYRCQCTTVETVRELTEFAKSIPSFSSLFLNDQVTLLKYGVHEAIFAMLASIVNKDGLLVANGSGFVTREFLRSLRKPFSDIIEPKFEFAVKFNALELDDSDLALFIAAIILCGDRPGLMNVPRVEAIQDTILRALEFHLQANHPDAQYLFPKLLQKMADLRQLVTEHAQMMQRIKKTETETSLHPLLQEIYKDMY

N#CCCOCCOCCC#N
not listed: [10]
inactive: all other assays above

CO[Si](CCCS)(OC)OC
inactive: [10] | [3] | [4] | [9]

C=CCOCC(O)CCl (stereo not given)
not listed: [1] | [3] | [5]
inactive: all other assays above

O=C(c1ccc2c(c1)C(=O)OC2=O)c1ccc2c(c1)C(=O)OC2=O
inactive: [1] | [2] | [3] | [5] | [7] | [9]

CC(C)(C)c1ccc(C=O)cc1
not listed: [3] | [5] | [10]
inactive: all other assays above

CCCCOC(=O)C(=O)OCCCC
inactive: [10] | [2] | [3] | [6] | [9]

NC(=O)NNC(N)=O
inactive: [1] | [2] | [3] | [6] | [7]

CO[Si](CCCCl)(OC)OC
inactive: [10] | [2] | [4] | [6] | [7] | [9]

O=C(O)c1ccc(OCCN2CCCCC2)cc1
not listed: [1] | [3] | [5]
inactive: all other assays above

Cc1ccccc1C
inactive: [10] | [2] | [4] | [6] | [7] | [9]

CCCCCCCC/C=C\CCCCCCCC(=O)OC[C@@H](O)[C@H]1OC[C@H](O)[C@H]1O
not listed: [1] | [3] | [5]
inactive: all other assays above

COc1ccc(/C=N/NC(=O)c2ccncc2)cc1OC
inactive: [10] | [2] | [4] | [6] | [9]

CNC(=O)C(c1ccccc1)c1ccccc1
not listed: [1] | [2] | [3]
inactive: all other assays above

CCCOCCOCCOCCO
not listed: [1] | [4] | [8]
inactive: all other assays above

O=c1cc(O)c(Cl)c[nH]1
not listed: [4] | [6] | [10]
inactive: all other assays above

O=C(O)c1c(Cl)ccc(Cl)c1Cl
inactive: [10] | [2] | [4] | [6] | [7] | [9]

Nc1c(NC/C=C\COc2cc(CN3CCCCC3)ccn2)c(=O)c1=O
not listed: [5] | [7] | [10]
inactive: all other assays above

CCCCOC(=O)[C@@H](C)Oc1ccc(Oc2ccc(C(F)(F)F)cn2)cc1
not listed: [10]
inactive: all other assays above

CC(C)c1ccccc1O
not listed: [5] | [10]
inactive: all other assays above

CC(C)CCCCCCOC(=O)C1CCCCC1C(=O)OCCCCCCC(C)C (stereo not given)
not listed: [1] | [2] | [5]
inactive: all other assays above

SCCSCCS
not listed: [5] | [8] | [10]
inactive: all other assays above

CCC(C)(C)C1CCC(=O)CC1
inactive: [10] | [2] | [6] | [7] | [8] | [9]

CC1=CC[C@H](CC=O)C1(C)C
not listed: [1] | [6]
inactive: all other assays above

O=C(COCCOCCOCC(=O)Nc1c(I)cc(I)c(C(=O)O)c1I)Nc1c(I)cc(I)c(C(=O)O)c1I
inactive: [10] | [2] | [6] | [9]

CCCCCCCCOC(C)=O
inactive: [10] | [2] | [4] | [6] | [7] | [9]

c1ccccc1
not listed: [10]
inactive: all other assays above

Cn1c(=O)c2c(ncn2CC2OCCO2)n(C)c1=O
inactive: [10] | [2] | [3] | [4] | [5] | [9]

CC(C)C(=O)c1ccccc1
inactive: [10] | [2] | [9]

F[Si-2](F)(F)(F)(F)F
not listed: [1] | [3]
inactive: all other assays above

CC(C)(CO)[C@@H](O)C(=O)NCCCO
not listed: [1] | [5]
inactive: all other assays above

OC(CCN1CCCCC1)(c1ccccc1)c1ccccc1
inactive: [1] | [4] | [6]

Nc1cc(S(=O)(=O)O)ccc1S(=O)(=O)O
inactive: [1] | [3] | [4] | [6] | [7] | [9]

CCCCC(CC)C(=O)OC(C)C (stereo not given)
inactive: [1] | [3] | [4] | [6] | [7] | [9]

Nc1ccnc(=O)[nH]1
inactive: [1] | [2] | [4] | [6] | [7] | [9]

NS(=O)(=O)c1ccc(Cl)c(S(N)(=O)=O)c1
inactive: [1] | [4] | [6] | [7] | [8] | [9]

COC(=O)CCC(=O)O
inactive: [1] | [4] | [6] | [7] | [9]

Cc1ncc([N+](=O)[O-])n1CC(O)CCl (stereo not given)
not listed: [2] | [6] | [10]
inactive: all other assays above

C[C@H](CCC(=O)O)[C@H]1CC[C@H]2[C@@H]3[C@H](O)C[C@@H]4C[C@H](O)CC[C@]4(C)[C@H]3C[C@H](O)[C@]12C
inactive: [1] | [3] | [4] | [5] | [6] | [9]

CCCCCCCCCCCCCC(=O)OC
inactive: [1] | [2] | [4] | [6] | [7] | [9]

c1ccc(CNc2ncnc3nc[nH]c23)cc1
inactive: [1] | [3] | [6] | [7] | [9]

CCC(=O)c1ccc(O)cc1
inactive: [1] | [3] | [5] | [7] | [8] | [9]

C=CCOc1c(Br)cc(C(C)(C)c2cc(Br)c(OCC=C)c(Br)c2)cc1Br
not listed: [2] | [8] | [10]
inactive: all other assays above

CCCCC[Si](OCC)(OCC)OCC
inactive: [1] | [2] | [6] | [9]

C=C(C)C(=O)OCCCCCCOC(=O)C(=C)C
inactive: [1] | [4] | [6] | [7] | [9]

O=c1[nH]c(=O)c2ccccc2o1
inactive: [1] | [3] | [4] | [6] | [9]

O=S(=O)(O)c1cc(O)ccc1O
inactive: [1] | [2] | [7] | [8] | [9]

O=S(=O)(O)SSS(=O)(=O)O
inactive: [1] | [2] | [4] | [6] | [9]

C[C@@H]1C[C@H]2[C@@H]3C[C@H](F)C4=CC(=O)C=C[C@]4(C)[C@@]3(F)[C@@H](O)C[C@]2(C)[C@@]1(O)C(=O)CO
inactive: [1] | [4] | [6] | [7] | [8] | [9]

CCCCCCCC[Si](OCC)(OCC)OCC
inactive: [1] | [2] | [6] | [7] | [8] | [9]

CCOC(=O)CC(CC(=O)OCC)(OC(C)=O)C(=O)OCC
not listed: [2] | [5] | [10]
inactive: all other assays above

C[C@H](CCC(=O)NCC(=O)O)[C@H]1CC[C@H]2[C@@H]3[C@H](O)C[C@@H]4C[C@H](O)CC[C@]4(C)[C@H]3C[C@H](O)[C@]12C
not listed: [2] | [10]
inactive: all other assays above

CCN(Cc1cccc(S(=O)(=O)O)c1)c1ccccc1
inactive: [1] | [3] | [5] | [6] | [7] | [9]

CN(C)CCCNCCC#N
not listed: [3] | [5] | [10]
inactive: all other assays above

O=C(Nc1cccc(C2=NCCN2)c1)Nc1cccc(C2=NCCN2)c1
inactive: [1] | [2] | [9]

Cc1oc(=O)oc1CN1CCN(c2cc3c(cc2F)c(=O)c(C(=O)O)c2n3C(C)S2)CC1 (stereo not given)
inactive: [1] | [2] | [4] | [6] | [7] | [9]

CO/N=C(/C(=O)N[C@@H]1C(=O)N2C(C(=O)O)=C(Cn3nnc(C)n3)CS[C@H]12)c1csc(N)n1
inactive: [1] | [3] | [6] | [7] | [8] | [9]

CCC(C)(CCC(C)C)C(=O)[O-].CCC(C)(CCC(C)C)C(=O)[O-].[Zn+2] (stereo not given)
inactive: [1] | [2] | [4] | [7] | [9]

COc1ccc(NS(=O)(=O)c2ccc(N)cc2)nn1
inactive: [1] | [3] | [5] | [6] | [7] | [9]

O=S1(=O)CCCC1
not listed: [2] | [4] | [10]
inactive: all other assays above

CC(=O)Nc1ccc(C)cc1
inactive: [1] | [2] | [6] | [7] | [9]

CN[C@@H]1[C@H](O)[C@H](NC)[C@H]2O[C@@]3(O)C(=O)C[C@@H](C)O[C@H]3O[C@@H]2[C@H]1O
not listed: [2] | [5] | [10]
inactive: all other assays above

CCC(C)N (stereo not given)
inactive: [1] | [2] | [4] | [7] | [9]
